# In the supplement of paper PMC8728848:
# About 410 targets per protein were measured; listed, in parts, are those with the strongest signals and a random draw of the rest.
# Assays:
# Test in all cases: glycan array binding signal (z-score within array); higher = stronger binding
# Conditions in all cases: glycan notation: IUPAC condensed, linker removed
# [1] = target: Fuc(a1-2)Gal
# Method in brief: (§1)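 The binding signal is a Z-score computed within each array and averaged over linkers. Arrays of the same protein sequence at different concentrations or buffers were also averaged together. Data originate from 3228 arrays in the Consortium for Functional Glycomics database, kept only where the protein sequence was available.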
# [2] = target: Fuc(a1-2)Gal(b1-3)GlcNAc(b1-2)Man(a1-3)[Fuc(a1-2)Gal(b1-3)GlcNAc(b1-2)Man(a1-6)]Man(b1-4)GlcNAc(b1-4)GlcNAc
# Method in brief: as §1
# [3] = target: Fuc(a1-2)Gal(b1-3)GlcNAc(b1-3)[Gal(b1-4)GlcNAc(b1-6)]Gal(b1-4)Glc
# Method in brief: as §1
# [4] = target: Fuc(a1-2)Gal(b1-3)[Fuc(a1-4)]GlcNAc(b1-3)[Gal(b1-4)GlcNAc(b1-6)]Gal(b1-4)Glc
# Method in brief: as §1
# [5] = target: Fuc(a1-2)Gal6S(b1-3)GlcNAc6S
# Method in brief: as §1
# [6] = target: Fuc(a1-2)[Gal(a1-3)]Gal(b1-4)GlcNAc
# Method in brief: as §1
# [7] = target: Fuc(a1-2)[GalNAc(a1-3)]Gal(b1-3)GlcNAc(b1-2)Man(a1-3)[Fuc(a1-2)[GalNAc(a1-3)]Gal(b1-3)GlcNAc(b1-2)Man(a1-6)]Man(b1-4)GlcNAc(b1-4)GlcNAc
# Method in brief: as §1
# [8] = target: Fuc(a1-2)[GalNAc(a1-3)]Gal(b1-3)GlcNAc(b1-3)GalNAc
# Method in brief: as §1
# [9] = target: Fuc(a1-2)[GalNAc(a1-3)]Gal(b1-4)[Fuc(a1-3)]GlcNAc(b1-3)GalNAc
# Method in brief: as §1
# [10] = target: Fuc(a1-3)[Gal(b1-4)]GlcNAc(b1-6)GalNAc
# Method in brief: as §1
# [11] = target: Gal(a1-3)Gal(b1-3)[Fuc(a1-4)]GlcNAc(b1-2)Man(a1-3)[Gal(a1-3)Gal(b1-3)[Fuc(a1-4)]GlcNAc(b1-2)Man(a1-6)]Man(b1-4)GlcNAc(b1-4)GlcNAc
# Method in brief: as §1
# [12] = target: Gal(a1-3)Gal(b1-4)GlcNAc
# Method in brief: as §1
# [13] = target: Gal(a1-3)Gal(b1-4)[Fuc(a1-3)]GlcNAc
# Method in brief: as §1
# [14] = target: Gal(a1-3)GalNAc
# Method in brief: as §1
# [15] = target: Gal(a1-4)Gal(b1-3)GlcNAc(b1-2)Man(a1-3)[Gal(a1-4)Gal(b1-3)GlcNAc(b1-2)Man(a1-6)]Man(b1-4)GlcNAc(b1-4)GlcNAc
# Method in brief: as §1
# [16] = target: Gal(b1-3)GalNAc(b1-4)Gal(b1-4)Glc
# Method in brief: as §1
# [17] = target: Gal(b1-3)GlcNAc(b1-2)Man(a1-3)[Gal(b1-3)GlcNAc(b1-2)Man(a1-6)]Man(b1-4)GlcNAc(b1-4)GlcNAc
# Method in brief: as §1
# [18] = target: Gal(b1-3)GlcNAc(b1-3)Gal(b1-4)Glc
# Method in brief: as §1
# [19] = target: Gal(b1-3)GlcNAc(b1-3)Gal(b1-4)[Fuc(a1-3)]GlcNAc(b1-6)[Gal(b1-3)GlcNAc(b1-3)]Gal(b1-4)Glc
# Method in brief: as §1
# [20] = target: Gal(b1-3)[Neu5Ac(a2-6)]GalNAc
# Method in brief: as §1
# [21] = target: Gal(b1-3)[Neu5Ac(a2-6)]GlcNAc(b1-4)Gal(b1-4)Glc
# Method in brief: as §1
# [22] = target: Gal(b1-4)GlcNAc(b1-2)Man(a1-3)[Gal(b1-4)GlcNAc(b1-2)Man(a1-6)][GlcNAc(b1-4)]Man(b1-4)GlcNAc(b1-4)[Fuc(a1-6)]GlcNAc
# Method in brief: as §1
# [23] = target: Gal(b1-4)GlcNAc(b1-3)Gal(b1-4)GlcNAc(b1-3)Gal(b1-4)GlcNAc(b1-2)Man(a1-3)[Gal(b1-4)GlcNAc(b1-3)Gal(b1-4)GlcNAc(b1-3)Gal(b1-4)GlcNAc(b1-2)Man(a1-6)]Man(b1-4)GlcNAc(b1-4)GlcNAc
# Method in brief: as §1
# [24] = target: Gal(b1-4)GlcNAc(b1-3)Gal(b1-4)GlcNAc(b1-3)Gal(b1-4)GlcNAc(b1-3)Gal(b1-4)GlcNAc(b1-2)Man(a1-3)[Gal(b1-4)GlcNAc(b1-3)Gal(b1-4)GlcNAc(b1-3)Gal(b1-4)GlcNAc(b1-3)Gal(b1-4)GlcNAc(b1-2)Man(a1-6)]Man(b1-4)GlcNAc(b1-4)GlcNAc
# Method in brief: as §1
# [25] = target: Gal(b1-4)GlcNAc(b1-3)Gal(b1-4)GlcNAc(b1-3)Gal(b1-4)GlcNAc(b1-3)Gal(b1-4)GlcNAc(b1-2)[Gal(b1-4)GlcNAc(b1-3)Gal(b1-4)GlcNAc(b1-3)Gal(b1-4)GlcNAc(b1-3)Gal(b1-4)GlcNAc(b1-6)]Man(a1-6)[Gal(b1-4)GlcNAc(b1-3)Gal(b1-4)GlcNAc(b1-3)Gal(b1-4)GlcNAc(b1-3)Gal(b1-4)GlcNAc(b1-2)Man(a1-3)]Man(b1-4)GlcNAc(b1-4)[Fuc(a1-6)]GlcNAc
# Method in brief: as §1
# [26] = target: Gal(b1-4)GlcNAc(b1-3)Gal(b1-4)GlcNAc(b1-3)Gal(b1-4)GlcNAc(b1-3)Gal(b1-4)GlcNAc(b1-3)Gal(b1-4)GlcNAc(b1-2)[Gal(b1-4)GlcNAc(b1-3)Gal(b1-4)GlcNAc(b1-3)Gal(b1-4)GlcNAc(b1-3)Gal(b1-4)GlcNAc(b1-3)Gal(b1-4)GlcNAc(b1-6)]Man(a1-6)[Gal(b1-4)GlcNAc(b1-3)Gal(b1-4)GlcNAc(b1-3)Gal(b1-4)GlcNAc(b1-3)Gal(b1-4)GlcNAc(b1-3)Gal(b1-4)GlcNAc(b1-2)Man(a1-3)]Man(b1-4)GlcNAc(b1-4)[Fuc(a1-6)]GlcNAc
# Method in brief: as §1
# [27] = target: Gal(b1-4)GlcNAc(b1-3)[Fuc(a1-3)GlcNAc(b1-6)]Gal(b1-4)Glc
# Method in brief: as §1
binder,measurement,setting,value
Sp8391B-bot-388-20-388 (Bacteroides ovatus) (protein) GCQNNDENEQHYDNKLFISASNFTKEILFKAGDTNVETGLSVAIAKPEEHDIKVTMSPAPELLSTYKLAYYDETAVLLSEEHYSMPETSTTIKSGSIVSPELPIEFINTGELDIKTTYVLPVTIKSVEGIGVLQSAKTYYYVFRGASLINVVCNISRNRAYPDFKNDSKFNNLTENTMEILFKANSFPNTLNTLMGIESNYLLRIGDATIPNNQLQVATSVNNCTSADLQLESGKWYHVAVAFNKGNVKVYINGVEKLSGSTGKSSVSLGAKHTNEEDGSRCFWVGYSYKDDRYFDGVVSEVRIWNRALTAEEIQATNHFYTIEPESEGLIAYWKFDEGSGTVAKDYSVSGYDLTIEKEPKWESVSLPQ,glycan array binding signal (z-score),[1],-0.522
same,glycan array binding signal (z-score),[2],2.69
same,glycan array binding signal (z-score),[3],-0.322
same,glycan array binding signal (z-score),[4],1.29
same,glycan array binding signal (z-score),[5],-0.154
same,glycan array binding signal (z-score),[6],-0.199
same,glycan array binding signal (z-score),[7],0.439
same,glycan array binding signal (z-score),[8],-0.474
same,glycan array binding signal (z-score),[9],-0.673
same,glycan array binding signal (z-score),[10],4.03
same,glycan array binding signal (z-score),[11],8.13
same,glycan array binding signal (z-score),[12],-0.489
same,glycan array binding signal (z-score),[13],-0.616
same,glycan array binding signal (z-score),[14],-0.069
same,glycan array binding signal (z-score),[15],2.6
same,glycan array binding signal (z-score),[16],0.437
same,glycan array binding signal (z-score),[17],3.77
same,glycan array binding signal (z-score),[18],0.105
same,glycan array binding signal (z-score),[19],12.8
same,glycan array binding signal (z-score),[20],-0.208
same,glycan array binding signal (z-score),[21],-0.044
same,glycan array binding signal (z-score),[22],-0.897
same,glycan array binding signal (z-score),[23],2.45
same,glycan array binding signal (z-score),[24],2.49
same,glycan array binding signal (z-score),[25],-0.629
same,glycan array binding signal (z-score),[26],-0.112
same,glycan array binding signal (z-score),[27],0.415
